An excerpt weighted towards active compounds, which were near 7.5% of everything screened.
SMN2 splice enh: enhancers of SMN2 splice variant expression; HEK293 SMN2-luciferase splicing reporter, luminescence, 30-36 h; Potency, µM (highest dose often 46.1 µM), without a hit: at the top dose activity change, positive = activation, most hits filed as activators; 2.8% of 210,000 active; AID 1458; note: % of control where 0% means no effect; nearly all actives have a fitted effect of over 55% in size
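qHTS luciferase splicing reporter: luminescence rises when SMN2 exon 7 is included in transfected HEK293 cells. Compound exposure lasted 30-36 h at 37C, with 4.5 mM final sodium butyrate as control, followed by a ONE-Glo read.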
FLuc modulator: counter-screen for miR-21 project: firefly luciferase inhibitors or activators | Potency, µM (highest dose often 57.5 µM), inactives show at the highest dose activity change, negative = inhibition, usual class: inhibitors | AID 588342 | 6.9% of 360,000 active | purified FLuc, Km substrates, luminescence inhibition;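 note: plate controls were vehicle for no effect and reference inhibitor for full effect; nearly all actives have a fitted effect of over 55% in size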
Target sequence (P08659 whole entry, looked up): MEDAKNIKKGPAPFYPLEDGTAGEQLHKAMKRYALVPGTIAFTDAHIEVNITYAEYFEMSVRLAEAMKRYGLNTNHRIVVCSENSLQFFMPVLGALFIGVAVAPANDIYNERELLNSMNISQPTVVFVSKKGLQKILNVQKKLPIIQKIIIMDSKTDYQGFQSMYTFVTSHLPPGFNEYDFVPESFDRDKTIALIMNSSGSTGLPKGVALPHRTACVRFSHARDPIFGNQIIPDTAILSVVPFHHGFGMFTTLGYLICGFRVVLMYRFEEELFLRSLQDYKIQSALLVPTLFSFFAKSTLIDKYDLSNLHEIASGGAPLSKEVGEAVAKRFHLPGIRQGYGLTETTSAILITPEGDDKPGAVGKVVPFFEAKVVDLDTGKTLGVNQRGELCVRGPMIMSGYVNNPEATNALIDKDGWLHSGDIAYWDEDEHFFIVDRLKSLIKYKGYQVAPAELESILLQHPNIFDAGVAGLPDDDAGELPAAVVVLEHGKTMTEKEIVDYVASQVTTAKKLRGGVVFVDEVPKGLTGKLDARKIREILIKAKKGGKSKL
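Purified P. pyralis luciferase, 10 nM final, with Km-level 10 uM D-luciferin and 10 uM ATP in 50 mM Tris acetate pH 7.5, 10 mM Mg acetate, 0.01% Tween-20, 0.05% BSA; 6-point qHTS titration about 60 µM downward; luminescence read.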
Rab9 promoter act: activates the Rab9 promoter; AID 485297; Huh7 Rab9 promoter-luciferase reporter, luminescence, 24 h; 2.8% of 320,000 active; Potency, µM (doses to about 9.22 µM), for the others: at the highest dose activation, negative = inhibition, actives largely listed as activators; note: % of control where 0% means no effect; nearly all actives have a fitted effect of over 60% in size
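Stable Rab9-luc Huh7, 1500 cells/well, 2 h settle; cmpd in DMSO, 24 h, 37 °C/5% CO2; luciferase reagent 10 min RT; luminescence.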
NPC1 prom act: activators of NPC1 promoter | 2.4% of 320,000 active | Potency, µM (highest dose often 9.22 µM), inactives show top-dose activation, most hits filed as activators | Huh7 NPC1 promoter luciferase reporter, 24 h; note: % of control where 0% means no effect; nearly all actives have a fitted effect of over 60% in size
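Quantitative HTS used a cell-based reporter: Huh7 cells stably bearing the NPC1 promoter upstream of luciferase were treated with compounds for 24 h, and promoter activation was read as luminescence.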
ELG1 genotoxic: genotoxicity induction in ELG1-luciferase HEK293T cells | 1.3% of 330,000 active | HEK293T ELG1-luciferase reporter, luminescence, 16 h | AID 504466 | Potency, µM (doses to about 46 µM), without a hit: at the highest dose activity change, positive = activation, usual class: activators; note: % of control where 0% means no effect; nearly all actives have a fitted effect of over 60% in size
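Quantitative HTS format in 1536-well plates. HEK293T ELG1-luciferase reporter cells receive test compound and are incubated 16 hr at 37 °C, 5% CO2; ONE-Glo added, 30 min room temperature, then luminescence read.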
* hit, by the source's call; u = inconclusive; x = not tested or not shown. Calls come from the whole dose curve; as a rule, active = well fitted curve in the direction sought with a large enough effect; inconclusive = small, poorly fitted or top-dose-only effect, or another doubt; inactive = no such curve, though single readings can be large; an effect the other way counts as inactive or inconclusive. Potency is the fitted concentration of half-maximal effect.

SMILES | SMN2 splice enh | FLuc modulator | Rab9 promoter act | NPC1 prom act | ELG1 genotoxic
O=C(Nc1ccc2c(c1)OCCO2)C1CC1c1ccccc1 (configuration not stated) | 11µM* | 9.5µM* | 4µM* | u | u
COc1ccc2nc(/N=C\N(C)C)sc2c1 | 39% | 24µM* | u | 24% | 16%
CC1CCCN(C(=O)COc2ccc3c(c2)OCO3)C1 (configuration not stated) | x | -18% | u | u | u
Fc1ccccc1/C=N/Nc1ncnc2ccccc12 | 11µM* | 1.7µM* | 3.2µM* | 15% | u
CC(C)OC(=O)NCCOC(=O)Nc1ccc(Cl)cc1 | x | -14% | 1% | -3% | -2%
CCc1ccc(OCC(=O)NCc2ccco2)c(Br)c1 | 3% | 9.5µM* | u | u | u
CC(OC(=O)Cn1nnc2ccccc21)C(=O)NC1CCCC1 (configuration not stated) | x | 2% | 1% | 1% | 2%
O=C(COc1ccc(S(=O)(=O)NCc2ccccc2)cc1Cl)NCc1ccncc1 | x | -2% | u | -1% | -3%
COc1ccc(N=c2oc3ccccc3cc2C(=O)Nc2ccccn2)cc1OC | 10% | 24µM* | u | u | u
Cc1ccc(CSc2ccc(-c3ccco3)nn2)cc1 | 11µM* | 4.8µM* | 2.8µM* | 3.5µM* | u
Nc1ccc(Oc2ccc3c(c2)C(=O)N(CC2CCCO2)C3=O)cc1 (configuration not stated) | x | 9.5µM* | u | u | u
O=C(CNS(=O)(=O)c1ccc(Br)s1)N1CCN(c2ccccc2F)CC1 | -14% | 2% | x | x | x
O=C(NC(=S)Nc1ccc(Br)cn1)c1cncc(Br)c1 | 12% | -5% | -3% | 6% | 2%
Cc1cc(C)c2c(N)c(S(=O)c3ccc(C(C)(C)C)cc3)sc2n1 (configuration not stated) | -25% | -12% | -6% | -2% | -6%
O=C(O)c1ccccc1CSc1nnc2c(n1)[nH]c1ccccc12 | x | 21µM* | -4% | 15% | 0%
CC(C)N1C(=O)CCC1C(=O)NCCc1ccccc1 (configuration not stated) | -11% | 9% | 0% | -1% | -3%
O=C(/C=C/c1cn(-c2ccccc2)nc1-c1cccs1)NCCN1CCOCC1 | x | 19µM* | -1% | 0% | -9%
O=C(CN1CCCc2ccccc21)N/N=C/c1ccccc1 | -3% | -15% | 0% | -6% | 2%
COc1ccccc1Nc1nc(N)nc(CSc2nccn2C)n1 | x | -11% | 17% | 4% | 10%
CCCn1c(-c2ccc(S(=O)(=O)N3CCOCC3)cc2)csc1=Nc1ccc(OCC)cc1 | -46% | 2% | x | x | x
Cc1cccc2nc(=S)n(C(=O)c3ccco3)n12 | 50% | 1.1µM* | 1.3µM* | u | u
Cc1ccc(-n2c(C)cc(C=C3C(=O)CC(C)(C)CC3=O)c2C)cc1 | -19% | u | -3% | 0% | -1%
O=S(=O)(Cc1ccccc1)Nc1ccc(S(=O)(=O)N2CCCC2)cc1 | x | 4% | -6% | 0% | -2%
Cc1c(-c2nc(N)nc(Nc3ccccc3F)n2)oc2ccccc12 | 11µM* | 3µM* | 0.89µM* | 1.6µM* | 4µM*
CC1CCc2c(C(=O)NCc3cccnc3)csc2C1 (configuration not stated) | -17% | -9% | 1% | -1% | 1%
Cc1nc2ccc(-c3ccccc3)cc2o1 | -6% | 17µM* | 15% | 14% | 8%
Cc1nn2c(=O)cc(COC(=O)c3ccc(NC(=O)COc4ccccc4F)cc3)nc2s1 | x | 1% | x | x | x
O=[N+]([O-])c1ncccc1OCc1ccc(Cl)c(Cl)c1 | x | 24µM* | u | u | 18µM*
Cc1ccc2c(c1)Cc1nc3ccccc3nc1-2 | u | 1.1µM* | u | 4% | -2%
